Shiga inhibitor: inhibitors of Shiga toxin in Vero cells. inhibition, % at 38.7 µM. Vero cells, Shiga toxin protein synthesis inhibition reporter. actives 9.2% (n = 290,000); in the data active = inhibition mostly above about 28%, no sharp cut-off; inactive = mostly below about 43%; note: 0% is about no effect
Sm TGR block: blocks Schistosoma mansoni thioredoxin glutathione reductase | Q962Y6 | purified TGR, DTNB reduction, TNB absorbance 405 nm | Potency, µM (top dose mostly 114 µM), without a hit: at the highest dose activity change, negative = inhibition, hits mostly inhibitors | actives 3% (n = 360,000); active = well fitted inhibition curve with a large enough effect; inconclusive = small, poorly fitted or top-dose-only effect; inactive = no such curve, though single readings can be large or run the other way; note: potency is the fitted concentration of half-maximal effect; % is set by controls: 0 for no effect and ±100 for the full control effect; nearly all actives have a fitted effect of over 60% in size
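TGR 20 nM + NADPH 100 uM (dispensed conc.), cpd preinc 15 min RT; start with NADPH (500 uM addition) then DTNB (15 mM addition). Kinetic TNB absorbance, 405 nm filter. Four-parameter Hill fit across titration.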
Cycloheximide cs: counter-screen hit for Shiga toxin inhibitors, cycloheximide; cell reporter, cycloheximide protein synthesis inhibition counterscreen; max response, %; actives 12% (n = 300,000); AID 2314; in the data active = max response mostly above about 13%, no sharp cut-off; inactive = mostly below about 14%; note: read at 38.3 µM for the half of the compounds with a filed dose; 0% is about no effect
FMDV antiviral: foot and mouth disease virus antiviral activity | FMDV antiviral cell-based qHTS | Potency, µM (titrated, usually from 57.9 µM), for the others: top-dose activity change, negative = inhibition, usual class: inhibitors | actives 1.2% (n = 410,000) | AID 1159524; calls by dose curve; tested in HEK293T cells; note: read-out not given here; potency is the fitted concentration of half-maximal effect; % is set by controls: 0 for no effect and ±100 for the full control effect; nearly all actives have a fitted effect of over 45% in size
The depositor's hits bear a star; u = inconclusive; x = not tested or not shown. An excerpt weighted towards active compounds, which were near 12% of everything screened.

SMILES	Shiga inhibitor	Sm TGR block	Cycloheximide cs	FMDV antiviral
Cc1ccc(-c2n[nH]c3c2C(c2cccs2)N(c2ccc(Cl)cc2)C3=O)cc1 (centres undefined)	x	2.4%	x	u
Clc1ccccc1OCc1nc(-c2ccncc2)no1	85.7*	2.4%	49.2*	37.3%
Cc1[nH]n(-c2ccccc2)c(=O)c1C=Nc1ccc2[nH]c(=O)[nH]c2c1	-4.3	9.8%	1.6	-13.7%
COc1ccc(C(=O)Nc2ccc(C(=O)N3CCCCC3)cc2)cc1OC	33.5	6.4%	11.1	55.6%
COc1ccc(OC)c(NC(=O)c2cc3ccccc3cc2OC)c1	43.3	6.9%	2.4	-4.4%
COc1ccc(C2CC(=O)N(Cc3cccc(C)c3)c3c2c(C)nn3-c2nc(C)cc(C)n2)c(OC)c1 (centres undefined)	x	10.0%	x	-15.9%
C=CCn1c(SCc2nc3scc(-c4ccccc4)c3c(=O)[nH]2)nnc1-c1ccccc1F	-4.5	3.6%	-1.9	28.2µM*
CCOc1ccc(C(=O)NCC(=O)Nc2ccc(N3CCOCC3)cc2)cc1OCC	124.1*	33.8%	21.4*	29.2%
c1ccc2c(C3=NNC(=NC4CCCCC4)SC3)c[nH]c2c1	26.3	0.0%	35.7*	33.8%
N#Cc1nc(-c2ccccc2Cl)oc1N1CCCCC1	128.7*	-4.9%	24.1*	10.2%
CCC(C)NC(=O)c1cc2cc3ccc(OC)cc3nc2o1 (centres undefined)	38.7*	-15.1%	29.9*	32.0%
O=C(Nc1ccc(SC(F)F)cc1)c1ccc2nccnc2c1	40.6*	-2.9%	45.8*	x
Nc1c(C(=O)Nc2ccc(C(F)(F)F)cc2)sc2nc(-c3cccs3)ccc12	x	-2.7%	x	30.6%
CC(C)(C)c1ccc(COn2c(=O)c(-c3ccco3)[n+]([O-])c3ccccc32)cc1	5.2	17.8µM*	18.9*	-3.5%
Cc1ccc(NC(c2cccc(Cl)c2)c2nnc(-c3ccccc3)o2)cc1F (centres undefined)	x	-9.5%	x	10.7%
COc1ccc(C2c3cccn3CCN2S(=O)(=O)c2ccccc2[N+](=O)[O-])cc1OC (centres undefined)	x	-28.4%	x	-4.0%
O=C(CCC1CCCN(C(=O)CCC(F)(F)F)C1)NCc1ccc(F)c(F)c1 (centres undefined)	-2.4	25.0%	-1.1	32.3%
O=C(NNC(=S)Nc1ccc(Cl)cc1Cl)c1cccnc1	x	-2.4%	x	71.8%
COc1ccc(CNc2cccc3[nH]c(C(F)(F)F)nc23)cc1OC	-8.6	20µM*	-4.6	-24.3%
COc1ccc(C)cc1S(=O)(=O)N1CCN(c2cccc(Cl)c2)CC1	x	8.8%	x	-16.7%
CC1(C)CC(=O)C/C(=N\NC(=O)C2CC2c2ccccc2)C1 (centres undefined)	43.7*	u	2.6	28.0%
CC1CCC(C(C)C)C(OC(=O)COC(=O)c2cc(O)ccc2N)C1 (centres undefined)	56.6*	-10.0%	24.2*	u
CSc1cccc(NC(=S)N2CCC(c3ccccc3)C2)c1 (centres undefined)	50.2*	2.6%	19.6*	14.6%
CC1=C(C(=O)NCc2ccccc2Cl)C2(CCCCCC2)OC1=O	x	8.5%	x	-4.0%
Cc1cccc2cc(CN(Cc3ccco3)C(=O)Nc3cccc(C#N)c3)c(Cl)nc12	4.6	23.6%	-2.0	x
SMILES	Shiga inhibitor	Sm TGR block	Cycloheximide cs	FMDV antiviral
CCOc1ccc(NC(=O)NC23CC4CC(CC(C4)C2)C3)cc1	34.2	-4.0%	14.9*	23.1%
CC(C)=CC(=O)OCC(=O)Nc1cc(C)cc(C)c1	8.3	-0.2%	10.8	-9.4%
COC(=O)c1c(-c2ccc(F)cc2)csc1NC(=O)c1ccco1	93.6*	0.8%	60.7*	41.5%
COc1ccccc1CNCC(=O)Nc1ccc(N(C)C)cc1	110.8*	u	50.0*	41.2%
Cc1cnc(SCc2ccccn2)nc1C1CCCN(C(=O)c2noc3c2CCCC3)C1 (centres undefined)	x	x	x	20µM*
O=C(Nc1cccc(-c2nc3ccccc3o2)c1)c1ccc(-c2ccc(Br)cc2)o1	x	39.8µM*	x	0.0%
CC(C)(C)C(=O)OC/C(N)=N/OC(=O)c1ccccc1	30.8	10.4%	39.6*	29.7%
CC1CCN(C(=O)CN(c2ccc3c(c2)OCCO3)S(=O)(=O)c2ccccc2)CC1	53.8*	11.0%	35.7*	102.9%

Compound activity deposited in PubChem BioAssay by National Center for Advancing Translational Sciences (NCATS).
